Compound activity (PubChem BioAssay)
Shown are actives, neighbours in structure and some others; about 3.3% of the full set was active somewhere.
Sm TGR block: inhibitors of Schistosoma mansoni thioredoxin glutathione reductase; hit rate 3% among 360,000; Q962Y6; AID 485364; purified TGR, DTNB reduction, TNB absorbance 405 nm; Potency, µM (titrated, usually from 114 µM), inactives show top-dose activity change, negative = inhibition, usual class: inhibitors; note: nearly all actives have a fitted effect of over 60% in size
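Kinetic colorimetric format: TGR-catalysed, NADPH-driven DTNB reduction monitored via TNB absorbance. Enzyme dispensed at 20 nM; compound exposure 15 min at room temperature before reaction start.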
AmpC no deterg: inhibitors of E. coli AmpC beta-lactamase without detergent; AID 485341; Potency, µM (doses to about 57.1 µM), inactives show top-dose activity change, negative = inhibition, actives largely listed as inhibitors; hit rate 0.52% among 330,000; AmpC nitrocefin hydrolysis, absorbance 480 nm, 0.0001% Triton;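 note: plate controls were no compound for no effect and no enzyme for full effect; nearly all actives have a fitted effect of over 20% in size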
Target sequence (P00811 whole entry, looked up): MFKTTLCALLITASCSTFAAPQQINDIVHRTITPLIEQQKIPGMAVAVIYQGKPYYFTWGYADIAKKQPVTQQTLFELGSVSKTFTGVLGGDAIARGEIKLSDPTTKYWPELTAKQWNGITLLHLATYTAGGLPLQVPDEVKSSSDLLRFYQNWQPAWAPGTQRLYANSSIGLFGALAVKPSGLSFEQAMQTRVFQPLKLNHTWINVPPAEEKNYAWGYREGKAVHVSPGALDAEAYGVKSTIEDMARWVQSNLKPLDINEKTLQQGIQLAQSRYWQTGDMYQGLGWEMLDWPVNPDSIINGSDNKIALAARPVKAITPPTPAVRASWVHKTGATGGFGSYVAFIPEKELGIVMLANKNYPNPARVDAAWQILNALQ
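20 mM phosphate pH 7.0 + 0.01% (detergent screen) or 0.0001% Triton X-100; 5.3 nM AmpC reagent; cpd preinc 15 min RT; nitrocefin (800 uM stock) to start; A480 q20 s × 4 min; Activity was normalised to no-enzyme and no-compound control wells.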
AmpC detergent: inhibitors of E. coli AmpC beta-lactamase with detergent; P00811; AmpC hydrolysis of nitrocefin, absorbance 480 nm, 0.01% Triton; Potency, µM (highest dose often 114 µM), inactives show top-dose activity change, negative = inhibition, usual class: inhibitors; hit rate 0.041% among 370,000;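 note: 0% = no-compound wells and -100% = no-enzyme wells; nearly all actives have a fitted effect of over 25% in size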
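AmpC (5.3 nM in the dispensed reagent) in 20 mM phosphate pH 7.0 with 0.01% (detergent screen) or 0.0001% Triton X-100 was preincubated with compounds for 15 min at room temperature. Nitrocefin was then added from an 800 uM solution, and hydrolysis was followed at 480 nm.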
The depositor's hits bear a star; ? = inconclusive; . = no result shown. Calls come from the whole dose curve; as a rule, active = well fitted curve in the direction sought with a large enough effect; inconclusive = small, poorly fitted or top-dose-only effect, or another doubt; inactive = no such curve, though single readings can be large; an effect the other way counts as inactive or inconclusive. Unless noted, % is set by controls: 0 for no effect and ±100 for the full control effect; potency is the fitted concentration of half-maximal effect.

SMILES	Sm TGR block	AmpC no deterg	AmpC detergent
Cc1cccc(NC(=O)CNC(=O)COc2ccc(-c3ccc(C#N)cc3)cc2)c1C	1%	28µM*	-3%
O=C(CS(=O)(=O)c1c[nH]c2ccccc12)NC1CCCCC1	-2%	0.5µM*	-12%
COc1ccc(NC(=O)c2nc(S(=O)(=O)Cc3cccc(C)c3)ncc2Cl)c(OC)c1	8%	-23%	-1%
COc1cccc(NC(=O)CN2C(=O)CC(c3ccco3)Sc3ccccc32)c1 (stereo not drawn)	0%	.	10%
CCOc1ccc(-c2nnc(SCC(=O)NC3CC3)o2)cc1	0%	-25%	-2%
Cc1ccc(-n2c(O)c(/C=N/NC(=O)c3ccncc3)c(=O)[nH]c2=O)cc1	?	-25%	2%
CN1C(=O)/C(=C\c2ccc(N3CCCCCC3)cc2)C(=O)NC1=S	?	-28%	3%
CCOC(=O)c1cc(-c2ccccc2)n(CCCC(=O)Nc2ccc(C)c(Cl)c2)c1C	1%	.	11%
CCOC(=O)C1(CC)NC(c2ccco2)C2C(=O)N(c3ccc(C)cc3)C(=O)C21 (stereo not drawn)	45µM*	52%	-17%
CC(C)(C)NS(=O)(=O)c1ccc(CCC(=O)NCc2ccc3c(c2)OCO3)cc1	32µM*	-3%	5%
Cc1ccc2cc(/C=C(\C#N)C(N)=O)c(N3CCCCC3)nc2c1	-15%	17%	-7%
Cc1ccc(CNC(=O)C2c3ccccc3C(=O)N3CCc4ccccc4C23)o1 (stereo not drawn)	5.6µM*	-5%	-10%
CCCC(=O)c1ccc(CP(=O)(OCC)OCC)o1	13µM*	-2%	-7%
CCCNC(=S)Nc1ccc2nc(-c3ccccn3)c(-c3ccccn3)nc2c1	13µM*	2%	6%
CN(C)C(CNC(=O)C1CCCN1C(=O)c1cccs1)c1ccccc1 (stereo not drawn)	.	-20%	.
Cc1ccc2c(c1)c(=O)c1ccccc1n2CCCC(=O)Nc1cc(Cl)ccc1C	16%	.	13%
O=C(CS(=O)(=O)c1c[nH]c2ccccc12)Nc1ccc(F)cc1	0%	-33%	2%
Cc1ccc(C)c(Nc2ncnc3c2cnn3-c2ccc(F)cc2)c1	11%	.	2%
COc1cccc(C2=NN(C(C)=O)C(c3cn(-c4ccccc4)nc3-c3cccs3)C2)c1 (stereo not drawn)	6%	.	0%
O=C(NCC1OCCc2ccccc21)c1ccco1 (stereo not drawn)	32µM*	-3%	0%
O=C1C=CC(=O)N1N(c1ccccc1)c1ccccc1	2.5µM*	-11%	?
COc1ccc(NC(=O)C2CCCN(S(=O)(=O)c3ccc4c(c3)CCCC(=O)N4)C2)cc1OC (stereo not drawn)	-4%	.	1%
CC(C)(C)c1cc(CCC(=O)NN)cc(C(C)(C)C)c1O	-5%	-6%	0%
O=[N+]([O-])c1ccc(-c2ccccc2)c([As](=O)(O)O)c1	2µM*	-14%	7%
Cc1ccc(NC(=O)COC(=O)C(NS(=O)(=O)c2ccc(Cl)cc2)C(C)O)cc1C (stereo not drawn)	45µM*	80%	0%
SMILES	Sm TGR block	AmpC no deterg	AmpC detergent
CCOc1ccc(C(=O)c2cn(CC(=O)Nc3ccc(Cl)cc3)c3cc4c(cc3c2=O)OCCO4)cc1	3%	.	1%
COc1cccc(NC(=O)C(=O)NCCc2csc(-c3ccc(C(F)(F)F)cc3)n2)c1	17%	.	9%
O=C(Nc1ccc(-c2nc3ccccc3[nH]2)cc1)c1ccco1	?	-42%	0%
Cc1cc(-c2ccc(S(=O)(=O)NCc3ccccc3Cl)s2)on1	6%	.	?
Cc1ccc(NC(=O)C2CCCN(c3nnc(C)c4c(C)n(-c5ccccc5)nc34)C2)c(Cl)c1 (stereo not drawn)	0%	.	-3%
CCOc1ccc(CNC(=O)c2c(C)nn(-c3ccc(F)cc3)c2-n2cccc2)cc1	9%	.	24%
COc1ccccc1N1CCN(C(=O)c2ccoc2C)CC1	45µM*	-3%	7%
COc1cccc(CNC(=O)CCc2c(C)nn(-c3ccc(N4CCOCC4)nn3)c2C)c1	-2%	.	2%
CS(=O)(=O)N(CC(=O)NCc1ccco1)c1ccccc1Cl	40µM*	-6%	-4%
CCCC(=O)Nc1ccc2nn(-c3ccc(CC)cc3)nc2c1	-1%	.	-2%
O=C(O)/C(=C1\OC(=O)c2ccccc21)c1ccccc1	-2%	-10%	-8%
CCCCOc1ccc(C2c3c(-c4ccccc4O)n[nH]c3C(=O)N2Cc2ccncc2)cc1OC (stereo not drawn)	-7%	.	-6%
Cc1ccccc1-c1nc(CS(=O)(=O)CC(=O)N2CCN(c3ccccc3)CC2)c(C)o1	6%	.	1%
CCCOc1ccc(N2C(=O)CC(SCC(N)C(=O)OCC)C2=O)cc1 (stereo not drawn)	?	0%	-2%
COc1ccc(NC(c2ccccc2)P(=O)(Oc2ccccc2)Oc2ccccc2)cc1 (stereo not drawn)	-1%	-25%	-5%
COc1ccc(Nc2nc(N)nc(CCl)n2)cc1	35µM*	-23%	7%
O=C(Nc1c(C(=O)O)oc2ccccc12)c1ccc(C(F)(F)F)cc1	3%	.	4%
CCn1c(C(=O)NCc2ccc(C)cc2)cc2sc(Cl)cc21	10%	.	21%
Cc1cc(C)c(C)c(S(=O)(=O)N2CCN(C(=O)CCC(=O)N3CCOCC3)CC2)c1C	9%	149%	2%
O=C(c1ccc(S(=O)(=O)Cc2cc(F)ccc2F)c([N+](=O)[O-])c1)N1CCCCC1	8.9µM*	-24%	-17%
CCOc1cc(C=C2C(=O)NC(=O)NC2=O)ccc1OS(=O)(=O)c1ccccc1	22µM*	-30%	-1%
CCc1cccc(C)c1NC(=O)CCn1c(=O)c2cccn2c2ccccc21	0%	.	0%
CCc1ccc(NC(=O)COCc2cc(-c3ccc(F)cc3)on2)cc1	2%	.	-6%
Cn1cc(S(=O)(=O)N2CCCCCC2)cc1C(=O)N1CCN(c2cccc(Cl)c2)CC1	0%	.	-2%
COC(=O)C(CC(=O)c1ccc(Br)cc1)n1nc(C)cc1C (stereo not drawn)	3.5µM*	65%	3%
SMILES	Sm TGR block	AmpC no deterg	AmpC detergent
O=C(CCCCCNc1nc(=S)[nH]c2ccccc12)NCCc1c[nH]c2ccccc12	-2%	-57%	?
COC(=O)CSc1ncc2c(n1)-c1ccccc1N(Cc1ccc(Cl)cc1)S2(=O)=O	3%	.	5%
N#CC1=C(N)SC(N)=C(C#N)C1c1ccc(C(F)(F)F)cc1	-23%	-31%	-14%
Cc1cccc(N2C(=O)C(CC(=O)Nc3ccccc3)N(C3CCCCC3)C2=O)c1 (stereo not drawn)	4%	.	7%
Cc1ccccc1NC1=C(Cl)C(=O)OC1OC(=O)c1ccco1 (stereo not drawn)	-27%	-41%	?
O=C1NC(=O)N(c2ccccc2)C(=O)/C1=C/C=C/c1ccco1	10µM*	-36%	7%
Cc1ccc(C)c(S(=O)(=O)N2CCN(CC(=O)N3CCc4ccccc4C3)CC2)c1	4%	142%	0%
CC(C)N1CCN(Cc2ccc3c(c2)OCCO3)CC1CCO (stereo not drawn)	?	-15%	-1%
